Assay results taken from the supplement of paper PMC6555819.

test system: THRa:RXRa (NR concentration 90 nM, RXRa partner concentration 90 nM); assay: PBM binding z-score (relative to random genomic background probes); higher = stronger binding; sequences stand for … in GC…GCGATTGACAGCGTAGAATGAAGG
Procedure, shortened: (§1)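 Random background probes are the reference for binding z-scores. These scores derive from regression-normalized fluorescence on custom Agilent 4×180K protein-binding microarrays incubated 1 h with ligand-free nuclear receptor dimers. Binding was detected with antibodies against each partner (one per run).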

Sequence	PBM binding z-score
GTTACAGGGTCAGCTAGAGGCCAGAGTATGGAAA	3.11
TCTTATAGGTAAAGGTGAAAGTCGAACGATATGA	1.39
AGAACGAGGGCACGCAGAGTTGATAGCAGAGTAG	1.94
CGAGCTAGGTCATCCAGGACAGTGAATACATTGA	3.48
CGTCCAAGGTCAGAGGTCAGTGAAGAGATGACGG	4.58
TCATATAGGTAAATGCTAGGTCAAAGTCCGATCT	2.96
CAGCCTAGGTCACGGCCAGTATAGGAGGAACGTT	3.65
TGTCAAAGTTCAAAGGTAACGTTAGTATCCACAC	3.18
TCTTGTAGATCAAAGGTTAGGAAAGCCGAAGCCT	0.654
CGTCCAAGGTCAAGTTCAGTGAAAGAGACTCGAA	3.99
CAAACTAGGTAACGAAAGGTCAAAGTCGAATGAC	4
CCTAGCAGGCCAGGGTTACTCAAGCATTTCGCTT	0.382
GTACCAAGGTGAATAGGTCGTTGCTGAGTAGGCG	1.8
ACTTACGGGTCACCGAGGTTATAGCACGCGTATA	4.24
GCTGCTAGGTCAAATGATGGTCAGCTAAAGCTCG	2.78
AATACAGGGTCACTCGGCCAGAGTAGGTACGAAT	3.4
TAGCCTAGGTTAGATCGGGCCAGTATACGCTATA	2.61
TCATATAGGTAATACATGTGAAAGTCGGCATCTA	0.246
ATACCAGGGTGATCGTGAGGTCGTTGATACTAAC	3.38
CCTATTAGTTGACCATAAGGGCATCCGAAGCTCG	1.89

Sequence	PBM binding z-score
CGTACAAGGTCAATGCTAGGTCAGTGAAAGCATT	4.45
TCTGCTAGGTCAGTTCGTCAGCTAACGAGCTGCC	1.2
TCGAGTAGTTTAGGGGCATTCAGAATGGCGTCGA	1.33
GTACCAAGGTGAATAGGTCGTCGATGAGTAGGCG	2.11
CTCGAAAGGACGGTTGAGGTGAGTATACGGATAA	2.93
GGAACGAGGGCAAGGTGATAGCAGAGTTTGATGG	1.89
TAGCCTAGGTCATGCGGGCCATTATAGTGTCGGC	3.16
GCTCGGAGGACAAGCTCAGAGCTTTGTCCGTAGA	0.34
GCAGACAGGTGAAACGCAGGTAAATCAGGGTGGC	1.23
GCTTGTAGATCAAGGTTAAGAAAGACTAAGCTAA	1.14
AGTCAAAGTTCACTAGGTAACGTGAGATTCAGCT	1.87
CTACCGAGGTGAACAAGGTCGTTGATTACTATTC	3.6
CAAACTAGGTCAAGGTCAATGTCGGTTTGTGCCA	4.41
TCTCGGAGGACACGACAGGTCAGAGCTCGACATC	2.96
TAGCCTAGGTCATTGGGCGAGTATAGTACGCATC	2.72
GCTAGTTGGTCAGTAAAACGTCACACACCGGTCG	-0.444
CTGACTGGGGCAAAGGTTACCATACTCAGTACGA	2.08
CCTTACGGGTCACTCCAGCTTATAGCATCGGAGT	2.22
GCATATAGGTAATACAAGGTGAACGTCCGATTGT	4.18
ACTCGGAGGACAAAGGCCAGAGCTACGCCAGTGA	0.389

test system: THRa homodimer (NR concentration 90 nM); assay: as above
Procedure, shortened: as §1

Sequence	PBM binding z-score
GTTACAGGGTCAGCTAGAGGCCAGAGTATGGAAA	0.599
TCTTATAGGTAAAGGTGAAAGTCGAACGATATGA	0.153
AGAACGAGGGCACGCAGAGTTGATAGCAGAGTAG	0.33
CGAGCTAGGTCATCCAGGACAGTGAATACATTGA	1.79
CGTCCAAGGTCAGAGGTCAGTGAAGAGATGACGG	2.42
TCATATAGGTAAATGCTAGGTCAAAGTCCGATCT	1.76
CAGCCTAGGTCACGGCCAGTATAGGAGGAACGTT	1.98
TGTCAAAGTTCAAAGGTAACGTTAGTATCCACAC	-0.0671
TCTTGTAGATCAAAGGTTAGGAAAGCCGAAGCCT	-0.709
CGTCCAAGGTCAAGTTCAGTGAAAGAGACTCGAA	2.87
CAAACTAGGTAACGAAAGGTCAAAGTCGAATGAC	1.16
CCTAGCAGGCCAGGGTTACTCAAGCATTTCGCTT	-0.445
GTACCAAGGTGAATAGGTCGTTGCTGAGTAGGCG	0.155
ACTTACGGGTCACCGAGGTTATAGCACGCGTATA	1.45
GCTGCTAGGTCAAATGATGGTCAGCTAAAGCTCG	0.255
AATACAGGGTCACTCGGCCAGAGTAGGTACGAAT	0.907
TAGCCTAGGTTAGATCGGGCCAGTATACGCTATA	-0.725
TCATATAGGTAATACATGTGAAAGTCGGCATCTA	-0.0874
ATACCAGGGTGATCGTGAGGTCGTTGATACTAAC	2.62
CCTATTAGTTGACCATAAGGGCATCCGAAGCTCG	1.35

Sequence	PBM binding z-score
CGTACAAGGTCAATGCTAGGTCAGTGAAAGCATT	3.05
TCTGCTAGGTCAGTTCGTCAGCTAACGAGCTGCC	-0.388
TCGAGTAGTTTAGGGGCATTCAGAATGGCGTCGA	0.108
GTACCAAGGTGAATAGGTCGTCGATGAGTAGGCG	0.363
CTCGAAAGGACGGTTGAGGTGAGTATACGGATAA	0.887
GGAACGAGGGCAAGGTGATAGCAGAGTTTGATGG	0.882
TAGCCTAGGTCATGCGGGCCATTATAGTGTCGGC	1.17
GCTCGGAGGACAAGCTCAGAGCTTTGTCCGTAGA	-0.504
GCAGACAGGTGAAACGCAGGTAAATCAGGGTGGC	-0.537
GCTTGTAGATCAAGGTTAAGAAAGACTAAGCTAA	-0.422
AGTCAAAGTTCACTAGGTAACGTGAGATTCAGCT	0.0345
CTACCGAGGTGAACAAGGTCGTTGATTACTATTC	2.43
CAAACTAGGTCAAGGTCAATGTCGGTTTGTGCCA	3.82
TCTCGGAGGACACGACAGGTCAGAGCTCGACATC	1.04
TAGCCTAGGTCATTGGGCGAGTATAGTACGCATC	0.571
GCTAGTTGGTCAGTAAAACGTCACACACCGGTCG	-0.619
CTGACTGGGGCAAAGGTTACCATACTCAGTACGA	0.233
CCTTACGGGTCACTCCAGCTTATAGCATCGGAGT	-0.158
GCATATAGGTAATACAAGGTGAACGTCCGATTGT	1.38
ACTCGGAGGACAAAGGCCAGAGCTACGCCAGTGA	-0.475
